This note sets out measurements from PubChem BioAssay (NCI).

About 83,000 compounds went through this panel and 20% of them were active in at least one assay; those are over-represented in the sample as a whole.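 Interpretation: 100, growth as untreated; towards 0, rising growth inhibition; 0, no net growth; 0 to -100, cell death. Compounds scoring below 10 were considered active.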 The source made the active and inactive calls.

In this assay the test system is SN12C renal. Kind of assay: NCI-60 one-dose screen, 48 h (100 = growth as untreated, 0 = no growth, -100 = all killed). The settings on record: 10 µM unless noted. As to the method:
Growth inhibition of the SN12C human tumor cell line is measured as a screen for anti-cancer activity. Cells are grown in 96 well plates and exposed to the test compound for 48 hours. Compounds are tested at a single concentration, which is 10^-5 M for most compounds. The reported endpoint is percent growth (GI% or GIPRCNT), where numbers from 0 - 100% represent growth inhibition, and numbers from -100% - 0 represent cell death. For example, a value of 40 represents 60% growth inhibition. A value of 0 means no net growth occurred over the course of the experiment. A value of -40 indicates 40% of cells at the beginning of the experiment died by the end of the experiment. A value of -100 means all cells are dead at the end of the experiment.
NCI-60 Human Tumor Cell Lines Screen was performed using the standard one-dose NCI protocol, which is described in more detail at https://dtp.cancer.gov/discovery_development/nci-60/default.htm.
Compounds with GIPRCNT values below 10 were considered active. Activity score was based on GIPRCNT using the following formula: […]
Score is 0 for GIPRCNT values of 100 or above, 50 for GIPRCNT values of 0, and 100 for GIPRCNT values of -100.
With `O=C(NN1C(=O)/C(=C/C=C/c2ccc([N+](=O)[O-])o2)SC1=S)c1cccc(O)c1`, the growth was -99.8% (active). The same measure for `O=C(CN1C(=O)/C(=C/c2ccccc2Cl)SC1=S)N1CCOCC1`: 78.5% (inactive); for `C=C1CCC2C3(C)COC(c4ccccc4F)OC3CCC2(C)C1CC(O)C1=CCOC1=O` (stereo not given): 39.1% (inactive). Then `O=C(Nc1ccc(C(F)(F)F)cc1)Nc1ccc2oc(=O)ccc2c1`, with 7.6% (active); and `COc1cccc(/C=C/C(=O)c2ccc(OC)c(S(N)(=O)=O)c2)c1`, with 14.5% (inactive); and `O=c1oc2ccccc2cc1-c1csc(N2N=C(c3ccccc3)CC2c2ccc(N3CCOCC3)cc2)n1` (stereo not given), with 107% (inactive). Regarding `Cc1cc2nc3c([nH]c2cc1C)c1ccc(=O)cc1n3CCN(C)C`, the growth is 37.7% (inactive). `CC1=C(C(=O)OCc2ccccc2)C(c2ccc(-n3cncn3)cc2)n2c(nc3ccccc32)N1` (stereo not given): the growth is 72.9% (inactive). As to `CCOC(=O)C1=C(N)N(c2ccccc2)C2=C(C(=O)CC(C)(C)C2)C1c1ccc([N+](=O)[O-])cc1` (stereo not given), the growth was 98.4% (inactive). Consider `N/C(=N\c1nc2ccccc2s1)NC(=O)Nc1ccccc1Br`, for which the growth is -39.3% (active). With `CN1CCN(Cc2ccc(C(=O)Nc3cccc(C#Cc4cccc5[nH]nc(N)c45)c3)cc2C(F)(F)F)CC1`, the growth is -94.7% (active). Take `CC(C)c1sc(NC(=O)c2cc(NC(=O)c3cc(NC(=O)c4nccn4C)cn3C)cn2C)nc1C(=O)NCCCN(C)C`: the growth was 85.7% (inactive).

For the molecule `N/C(=N\c1nc2ccccc2s1)NC(=O)Nc1ccc(Cl)cc1Cl`, the growth is -88.7% (active). On to `CC1=C(C#N)C2=NNCC(c3ccccc3)=NN2C(c2ccccc2)=C1`, for which the growth is 105% (inactive).

For `COc1ccc(/C=C/c2nc3ccccc3n3c(-c4ccc(Cl)cc4)nnc23)cc1`, the growth was 91.7% (inactive). For `COc1ccc2[nH]cc(-c3nnc(N)nc3-c3cn(C)c4ncc(Br)cc34)c2c1`, the growth is 60.2% (inactive). Regarding `COc1cc2c3c(n(CCCN4CCC[C@@H]4CO)c(=O)c2cc1OC)-c1cc2c(cc1C3=O)OCO2`, the growth is -91.7% (active). As to `COc1ccc(Cc2nn(CC(=O)N/N=C/c3ccc(F)cc3)c(=O)c3c(C)noc23)cc1`, the growth was -0.271% (active). On to `Cn1cc(-c2cc(N)n3nc(-c4cn(C)c5ncc(Br)cc45)cc3n2)c2cc(Br)cnc21`, for which the growth was 12.4% (inactive). Take `N#Cc1c(-c2cccnc2)cc(-c2ccc3ccccc3c2)[nH]c1=O`: the growth was 74.3% (inactive). On to `COc1ccc(/C=C/c2nc3ccccc3c(=O)n2CC(=O)Nc2ccc(Cl)cc2)cc1`, for which the growth was 55.3% (inactive). For `CC(=O)Nc1cccc(Nc2nc(NCc3ccccc3)c3ccccc3n2)c1`, the growth is -90.2% (active). With `Cn1cc(-c2cc(N)n3nc(-c4cn(C)c5ccccc45)cc3n2)c2cc(Cl)ccc21`, the growth is -53.9% (active). Regarding `COc1ccc(C(=O)/C=C/c2ccccc2Cl)cc1S(N)(=O)=O`, the growth is 97.2% (inactive). Then `O=C(O)c1cccc(-c2ccc(/C=N/NC(=O)c3[nH]c4ccc(Br)cc4c3-c3ccccc3)o2)c1`, with 81.5% (inactive). Take `CC(=O)Nc1cccc(Nc2nc(N[C@H]3CCCc4ccccc43)c3ccccc3n2)c1`: the growth is 103% (inactive). For the molecule `Cn1cc(-c2cc3nc(-c4cn(C)c5ncc(Br)cc45)cc(N)n3n2)c2ccccc21`, the growth was -82.2% (active). As for `CC(=O)Nc1cccc(Nc2nccc(N[C@@H](C)c3ccccc3)n2)c1`, the growth was 15.4% (inactive).

For `COc1ccc(C(=O)/C=C/c2cccc(Cl)c2Cl)cc1S(N)(=O)=O`, the growth was -2.06% (active). As for `Cc1ccc([C@H]2C(C(=O)c3ccc(Cl)cc3)C3(N[C@@H]2c2ccccc2)C(=O)Nc2ccccc23)cc1` (stereo not given in full), the growth is 4.19% (active). Then `COCOc1ccc2c(=O)c(C)c(C(=O)N[C@@H](Cc3ccccc3)C(O)C(=O)NCCc3ccc(OC)cc3)oc2c1` (stereo not given in full), with 95.2% (inactive); and `COc1cc(-c2nc3cc(Cl)c(Cl)cc3[nH]2)ccc1OCc1nnc(-c2cccs2)o1`, with 33.7% (inactive); and `C=C1CCC2C3(C)COC(c4ccccc4)OC3CCC2(C)C1CC(NCc1ccccc1)C1=CCOC1=O` (stereo not given), with 79.4% (inactive). As for `N/C(=N\c1nc2ccccc2s1)NC(=O)Nc1c(Cl)cccc1Cl`, the growth is 30.4% (inactive). With `CC(=O)Oc1ccccc1C(=O)[Se]CC(=O)Nc1cccc(C(F)(F)F)c1`, the growth was -80.3% (active). For the molecule `N#Cc1c(-c2ccc(Cl)cc2)nc2n[nH]c(-c3ccc(Cl)cc3)c2c1-c1ccc(C(F)(F)F)cc1`, the growth was -5.91% (active). Then `O=C(/C=C/Nc1ccc2oc(=O)ccc2c1)c1cc2cc(Br)ccc2oc1=O`, with 102% (inactive). Regarding `Cc1ccc(-c2nnc3ccc(N/N=C/c4ccccc4)nn23)cc1`, the growth was 101% (inactive). The same measure for `CC1(C)CC[C@]2(C(=O)O)CC[C@]3(C)C(=CCC4[C@@]5(C)C[C@@H](O)[C@@H]6OC(c7ccccc7F)OC[C@@]6(C)C5CC[C@]43C)C2C1` (stereo not given in full): 3.09% (active); for `C=C1CC[C@@H]2[C@]3(C)COC(c4cn[nH]c4-c4cccc(Br)c4)O[C@@H]3CC[C@@]2(C)[C@@H]1C/C=C1/C(=O)OCC1O` (stereo not given in full): -77.7% (active).
